# According to PubChem BioAssay:
# Inconclusive results are not listed. The source made the active and inactive calls. Unless noted, no cut-off is given here; in the data, nearly all actives have AC50 up to about 26 µM.
# Columns and labels:
# [1] = viability loss in pontine glioma line – cell-based, SU-DIPG-XVII, MIPE5.0, CellTiter-Glo, qHTS, dose response (AID 1347060); conditions: CellTiter-Glo ATP luminescence;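 for AC50: cells exposed to compound for 48 hours before viability readout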
# [2] = viability loss in pontine glioma line – cell-based, SU-DIPG-XIII, MIPE4.0, CellTiter-Glo, qHTS, dose response (AID 1347061; cut-off not given, nearly all actives have AC50 up to about 37 µM;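 note: cells exposed to compound for 48 hours before readout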); conditions: CellTiter-Glo ATP luminescence
# [3] = viability loss in pontine glioma line – cell-based, JHH-DIPG-1, MIPE4.0, CellTiter-Glo, qHTS, dose response (AID 1347062; cut-off not given, nearly all actives have AC50 up to about 27 µM;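 for AC50: cells exposed to compound for two days before readout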); conditions: JHH-DIPG-1 viability, CellTiter-Glo ATP luminescence
# [4] = viability loss in pontine glioma line – cell-based, SU-DIPG-IV, MIPE4.0, CellTiter-Glo, qHTS, dose response (AID 1347063; cut-off not given, nearly all actives have AC50 up to about 30 µM;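 note: compound exposure lasted 48 hours before the viability readout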); conditions: CellTiter-Glo ATP luminescence
# [5] = viability loss in pontine glioma line – cell-based, SU-DIPG-XIII, MIPE5.0, CellTiter-Glo, qHTS, dose response (AID 1347064; cut-off not given, nearly all actives have AC50 up to about 23 µM;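 for AC50: cells exposed to compound for 48 hours before the viability read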); conditions: CellTiter-Glo ATP luminescence
# [6] = viability loss in pontine glioma line – cell-based, SU-DIPG-XXV, MIPE5.0, CellTiter-Glo, qHTS, dose response (AID 1347065); conditions: CellTiter-Glo ATP luminescence;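 note: cells exposed to compound for 48 hours before ATP readout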
# [7] = growth inhibition of DIPG cells – cell-based, MIPE4.0 library, CellTiter-Glo luminescence, qHTS (AID 1347066; cut-off not given, nearly all actives have AC50 up to about 30 µM;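 note: cells exposed to compound for 48 hours before readout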); conditions: SU-DIPG-VI viability, CellTiter-Glo ATP luminescence
# [8] = JHH-DIPG-1 glioma cell viability, MIPE5.0 library, CellTiter-Glo luminescence, qHTS (AID 1347067); conditions: JHH-DIPG-1 glioma viability, CellTiter-Glo ATP luminescence;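 note: cells exposed to compound for 48 hours before readout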
# [9] = growth inhibition of DIPG cells – cell-based, MIPE5.0 library, qHTS (AID 1347068; cut-off not given, nearly all actives have IC50 up to about 30 µM;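 for IC50: cells exposed to compound for 48 hours before viability readout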); conditions: SU-DIPG-XXV viability
# [10] = growth inhibition, single agent or in combination, cell-based, chromothripsis tumors, cisplatin or BGB combos (AID 1671449; in the data active = inhibition above about 80%;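 note: cells exposed for 96 hours; 0% = vehicle DMSO and 100% = killing by high DMSO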); conditions: LFS_MB_P medulloblastoma cells
# [11] = growth inhibition, single agent and combos, cell-based, chromothripsis tumors, cisplatin or BGB combos (AID 1671450; in the data active = inhibition above about 80%;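 note: cells exposed to compound for four days; 0% = vehicle DMSO and 100% = cell killing by high DMSO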); conditions: HDN33 neuroblastoma cells, stronger effect = higher value
# [12] = growth inhibition, single agents and combos, ICB984, cell-based, cisplatin or BGB combos, synergistic combos for chromothripsis tumors (AID 1671451; call rule not given here;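 note: cells exposed for 96 hours before readout; 0% = vehicle DMSO and 100% = killing by high DMSO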); conditions: ICB984 medulloblastoma cells, drug combinations, stronger effect = higher value
# [13] = growth inhibition, single agents and combos, HTB85, cell-based, BGB or cisplatin IC20 combos, synergistic combos for chromothripsis tumors (AID 1671453; in the data active = inhibition above about 80%;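 note: cells exposed for 96 hours before readout; 0% = vehicle DMSO and 100% = high DMSO killing control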); conditions: HTB85 osteosarcoma cells, drug combinations, stronger effect = higher value
# [14] = growth inhibition, MDA-MB-436, cell-based, BGB or cisplatin combos, synergistic combos for chromothripsis tumors (AID 1671458; call rule not given here;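 note: cells exposed for 96 hours; 0% = vehicle DMSO and 100% = killing by high DMSO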); conditions: MDA-MB-436 breast carcinoma growth inhibition, drug combinations, stronger effect = higher value
# [15] = BT084 cell growth, single and combined drugs, ICGC_MB145, cisplatin and BGB IC40 combos (AID 1671461; in the data active = inhibition above about 80%;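 note: cells exposed to drugs for 96 hours; 0% = vehicle DMSO and 100% = high DMSO full killing control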); conditions: BT084 medulloblastoma cells, drug combinations, stronger effect = higher value
# [16] = RCMB18 cell growth, single agent and combined, cisplatin and BGB IC40 combos (AID 1671462; in the data active = inhibition above about 80%;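 note: cells exposed to compound for four days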); conditions: RCMB18 medulloblastoma cells, stronger effect = higher value
# [17] = compounds altering HSF1 focus formation in cells – imaging, Selleck Cancer Library (AID 1347162; in the data active = plate-normalised HSF1 focus index below about 0.46); conditions: human cells, HSF1 nuclear foci imaging, at 10 µM; SSMD: measured here: HSF1 foci SSMD mean; cell count: measured here: cell number; plate-normalised HSF1 focus index: stronger effect = lower value
# [18] = viability loss with induced miR-34 in A549 – imaging, A549 dox-inducible miR-34, nuclei and caspase counts, primary screen (AID 1347080;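 active = compounds whose cell count with miR-34 switched on is under 0.7 times the count with it off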); conditions: A549 miR-34 inducible, Hoechst nuclei count, 48 h
# [19] = MELAS cybrid and Rieske KO viability enhancers – cell-based, MELAS cybrids, Rieske KO mouse fibroblasts, CellTiter-Glo, primary screen (AID 1508586;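 active = mean z-score across replicates of 1.96 or higher in either the MELAS or the Rieske mutant cell line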;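 note: z relative to plate mean and SD of compound and empty wells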); conditions: low glucose
structure (smiles),measurement,setting,value
O=C(/C=C/c1ccc(CN(CCO)CCc2c[nH]c3ccccc23)cc1)NO,AC50,[1],525 nM (active)
same,AC50,[2],1180 nM (active)
same,AC50,[3],235 nM (active)
same,AC50,[4],935 nM (active)
same,AC50,[5],332 nM (active)
same,AC50,[6],295 nM (active)
same,AC50,[7],235 nM (active)
same,AC50,[8],417 nM (active)
same,outcome,[9],inactive
same,inhibition,"[10]; at 0.5 µM, stronger effect = higher value",-16.3% (inactive)
same,inhibition,"[10]; measured here: combination with BGB IC20, at 0.005 µM",-29.5%
same,inhibition,"[10]; measured here: combination with BGB IC40, at 0.005 µM",-69.2%
same,inhibition,"[10]; measured here: combination with BGB IC40, at 0.05 µM",-42.5%
same,inhibition,"[10]; measured here: combination with cisplatin, at 0.5 µM, stronger effect = higher value",-26.1%
same,inhibition,"[10]; measured here: combination with cisplatin, at 5 µM, stronger effect = higher value",114%
same,inhibition,"[11]; BGB combo, at 5 µM",99.9%
same,inhibition,[11]; at 0.5 µM,99.3% (active)
same,inhibition,"[11]; cisplatin combo, at 5 µM",99.9%
same,inhibition,"[11]; measured here: with BGB IC20 combination, at 0.5 µM",98.5%
same,inhibition,"[11]; measured here: with cisplatin IC20 combination, at 0.5 µM",99.7%
same,inhibition,"[11]; single agent, at 5 µM",99.9%
same,inhibition,"[12]; BGB IC20 combo, at 0.005 µM",71.4%
same,inhibition,"[12]; BGB IC40 combo, at 0.005 µM",89.6%
same,inhibition,"[12]; BGB IC40 combo, at 0.05 µM",100%
same,inhibition,[12]; at 0.5 µM,-29.4% (inactive)
same,inhibition,"[12]; cisplatin combo, at 0.05 µM",101%
same,inhibition,"[12]; cisplatin combo, at 0.5 µM",-36.3%
same,inhibition,"[12]; cisplatin combo, at 5 µM",-4.27%
same,inhibition,"[12]; measured here: 5 uM single agent, at 5 µM",13.8%
same,inhibition,[13]; at 0.5 µM,99.3% (active)
same,inhibition,"[13]; measured here: with BGB IC20, at 0.5 µM",98.7%
same,inhibition,"[13]; measured here: with BGB IC20, at 5 µM",99.9%
same,inhibition,"[13]; measured here: with cisplatin IC20, at 0.5 µM",99.9%
same,inhibition,"[13]; measured here: with cisplatin IC20, at 5 µM",99.9%
same,inhibition,"[13]; single agent, at 5 µM",99.9%
same,inhibition,[14]; at 0.5 µM,63.3% (inactive)
same,inhibition,"[14]; measured here: BGB combination, at 0.5 µM",55.8%
same,inhibition,"[14]; measured here: BGB combination, at 5 µM",59.7%
same,inhibition,"[14]; measured here: cisplatin combination, at 0.5 µM",60.4%
same,inhibition,"[14]; measured here: cisplatin combination, at 5 µM",75.3%
same,inhibition,[15]; at 0.5 µM,98.5% (active)
same,inhibition,"[15]; cisplatin combination, at 0.5 µM",101%
same,inhibition,"[15]; cisplatin combination, at 5 µM",104%
same,inhibition,"[15]; measured here: BGB IC40 combination 0.05 uM, at 0.05 µM",38.4%
same,inhibition,"[15]; single agent, at 5 µM",108%
same,inhibition,[16]; at 0.5 µM,82% (active)
same,inhibition,"[16]; cisplatin combo, at 5 µM",98.9%
same,inhibition,"[16]; measured here: BGB IC40 combination, at 0.05 µM",6.39%
same,inhibition,"[16]; measured here: combination with cisplatin, at 0.5 µM",90.4%
same,inhibition,"[16]; single agent, at 5 µM",96.9%
Nc1ncnc2ccccc12,outcome,[1],inactive
same,outcome,[2],inactive
same,outcome,[3],inactive
same,outcome,[4],inactive
same,outcome,[5],inactive
same,outcome,[6],inactive
same,outcome,[8],inactive
same,outcome,[9],inactive
O=[N+]([O-])c1cn2c(n1)OC[C@@H](OCc1ccc(OC(F)(F)F)cc1)C2,AC50,[1],26300 nM (active)
same,outcome,[2],inactive
same,outcome,[3],inactive
same,outcome,[4],inactive
same,outcome,[5],inactive
same,outcome,[6],inactive
same,outcome,[8],inactive
same,outcome,[9],inactive
CN(C)C[C@@H]1CCn2cc(c3ccccc32)C2=C(C(=O)NC2=O)c2cn(c3ccccc23)CCO1,AC50,[1],26300 nM (active)
same,AC50,[2],16600 nM (active)
same,AC50,[3],29600 nM (active)
same,AC50,[4],16600 nM (active)
same,AC50,[5],9340 nM (active)
same,AC50,[6],18600 nM (active)
same,AC50,[7],13200 nM (active)
same,AC50,[8],7420 nM (active)
same,SSMD,[17],3.92
same,cell count,[17],6860
same,plate-normalised HSF1 focus index,[17],1.24 (inactive)
CC1(C)CC(=O)c2c(C(F)(F)F)nn(-c3ccc(C(N)=O)c(NC4CCC(OC(=O)CN)CC4)c3)c2C1 (stereo unspecified),AC50,[1],186 nM (active)
same,AC50,[2],662 nM (active)
same,AC50,[3],148 nM (active)
same,AC50,[4],418 nM (active)
same,AC50,[5],417 nM (active)
same,AC50,[6],235 nM (active)
same,AC50,[8],166 nM (active)
same,IC50,[9],263 nM (active)
same,fold change,"[18]; stronger effect = lower value, cell number ratio, induced over uninduced",1.04 (inactive)
same,fold change,[18]; measured here: relative caspase fold change +Dox/-Dox,0.875
same,cell count,"[18]; measured here: total cells with miR-34 induction, stronger effect = lower value",2840
same,cell count,[18]; measured here: total cells without miR-34 induction,2740
same,z-score,"[19]; MELAS cybrid survival, CellTiter-Glo 48 h, stronger effect = higher value",2.47 (active)
same,z-score,"[19]; Rieske KO mouse fibroblast survival, CellTiter-Glo 72 h",-1.59
